Measured values published in the supplement of paper PMC3334620.
The full ranking holds about 33,000 sequences; the median of “E-score (-0.5 to 0.5)” is about -0.016, and the highest 2% start at about 0.32. The entries come from a sample that favours the highest values as a whole.

What follows are sequences tested against T1, Stp1 (UniProt B3LFK1) (assay: PBM E-score (8-mer binding enrichment) (E-score (-0.5 to 0.5)); higher = stronger / more preferred TF binding). Conditions: protein concentration: 200 nM; construct: GST-full length.
T1 sequence: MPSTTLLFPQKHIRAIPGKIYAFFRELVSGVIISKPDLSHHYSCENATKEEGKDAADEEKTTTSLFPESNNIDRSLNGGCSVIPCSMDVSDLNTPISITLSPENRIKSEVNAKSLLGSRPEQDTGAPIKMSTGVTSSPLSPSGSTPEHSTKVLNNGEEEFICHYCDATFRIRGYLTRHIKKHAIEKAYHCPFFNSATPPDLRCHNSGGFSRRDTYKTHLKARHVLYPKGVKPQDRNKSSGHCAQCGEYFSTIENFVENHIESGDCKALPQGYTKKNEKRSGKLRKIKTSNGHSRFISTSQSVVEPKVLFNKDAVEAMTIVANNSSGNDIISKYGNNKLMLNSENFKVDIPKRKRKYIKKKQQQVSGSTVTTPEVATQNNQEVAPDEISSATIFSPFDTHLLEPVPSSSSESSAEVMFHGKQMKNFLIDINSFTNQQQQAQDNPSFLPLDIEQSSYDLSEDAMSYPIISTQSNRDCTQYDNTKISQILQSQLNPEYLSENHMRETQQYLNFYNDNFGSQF
Method: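 Universal 'all 10-mer' protein binding microarrays (Agilent AMADID 015681) probed with GST-tagged S. cerevisiae TFs (full-length or DBD) made by in vitro transcription/translation (PURExpress), about 100-200 nM. Bound TF was detected with fluorescent anti-GST. Each ungapped 8-mer (which stands for itself and its reverse complement) is scored by the PBM enrichment score (E-score), a modified Wilcoxon-Mann-Whitney statistic from -0.5 to +0.5, computed with the Universal PBM Analysis Suite. Scale: above 0.35 generally sequence-specific binding.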

| Sequence | PBM E-score |
| --- | --- |
| CGTGCCCA | 0.235 |
| CCAAAGTC | -0.132 |
| AAGCTGTC | -0.113 |
| GAGGGTAC | -0.22 |
| AAGAGTAC | -0.0411 |
| CTCGTGCC | 0.294 |
| ATCGCCGA | 0.212 |
| CGGCTTCC | 0.211 |
| AAGTCCCG | -0.145 |
| ACCGCATA | 0.0344 |
| TGGCGTAA | 0.0095 |
| CCACGGGG | -0.124 |
| GATACGGC | 0.463 |
| ACTGCCGG | 0.0822 |
| CTATGCAA | -0.0966 |
| CAGCACGC | 0.145 |
| CCGCGACG | 0.197 |
| AACTGTCA | -0.0285 |
| GCCTTGTA | 0.354 |
| ATTACGGG | -0.199 |
| CAGCTAAC | -0.171 |
| CCGTGCGC | 0.433 |
| CGCCGAAG | 0.13 |
| CGCCTCGC | 0.394 |
| CGCGGTGA | 0.0941 |
| GTGAGCAC | -0.066 |

| Sequence | PBM E-score |
| --- | --- |
| ATCGGCAA | 0.106 |
| CCTGGACA | -0.187 |
| ATGCCCTA | 0.168 |
| AAGCATCT | -0.17 |
| CCGGCGGC | 0.152 |
| ATTGCCGC | 0.418 |
| ATGCCTCC | -0.0159 |
| CGGCAACG | 0.368 |
| TACGGTAA | 0.157 |
| CGAACAGA | 0.0325 |
| ATAAACAT | 0.222 |
| AATTGCCA | -0.00723 |
| GCGCATCC | 0.0373 |
| GTTCAAGA | 0.0574 |
| ATGGCATG | 0.22 |
| GTCGGCAC | 0.172 |
| AGCGTGCG | 0.237 |
| CAGCCGCG | 0.259 |
| CCCGCGGA | 0.0756 |
| AGCACTAA | 0.132 |
| CCGTATCA | 0.327 |
| GATGCGGA | 0.104 |
| ATAGCGCC | 0.357 |
| GTTGGGTA | -0.109 |
| ACGGCGTG | 0.455 |
| ACAAATGC | 0.155 |

| Sequence | PBM E-score |
| --- | --- |
| CAGGCCAG | -0.0909 |
| AGCGCCTC | 0.389 |
| CATACTTC | -0.12 |
| ATGCGCCA | 0.0976 |
| AGGCGGCG | 0.391 |
| CACCCACC | -0.192 |
| GGCATCCC | -0.0465 |
| GGCGCGGA | 0.337 |
| AGGAGAAT | -0.17 |
| AAGGCGGG | -0.112 |
| CTCGGCAG | 0.117 |
| AAGAAGCC | 0.232 |
| CGGCTCAG | 0.379 |
| TGGCTTAA | 0.193 |
| GTAGATGA | 0.0463 |
| CCATGCCA | 0.148 |
| AACGCGGC | 0.443 |
| CTGCCTCA | -0.0442 |
| AACATTCT | 0.215 |
| CATGATCG | -0.0196 |
| CGACGGCG | 0.353 |
| CGCCGTGA | 0.376 |
| AAAGCCGT | 0.386 |
| CATACGGA | 0.268 |
| AATAGTAA | 0.0925 |
| CAGGGCAA | 0.0617 |

| Sequence | PBM E-score |
| --- | --- |
| GCGCGGCA | 0.483 |
| ACGGTGCC | 0.396 |
| AATCCTGT | -0.037 |
| CGGCCGGA | -0.15 |
| AGGGCAAT | 0.156 |
| TAGGTGGA | -0.21 |
| ACAGTGCC | 0.321 |
| CGGCATTC | 0.441 |
| AATTTGGG | -0.0818 |
| CCTGCCGC | 0.226 |
| GGGGCACA | 0.0124 |
| GAAAAGAA | 0.0978 |
| CAAGGCAG | 0.0951 |
| ACCGTCGC | 0.0157 |
| CCCGTTCC | -0.00751 |
| CCGGCGCA | 0.121 |
| CACGCACG | 0.203 |
| CGCGTTTA | -0.0505 |
| ACGCCGAG | 0.0836 |
| CCCCCTGC | -0.346 |
| CCCGGCAA | 0.0207 |
| AAAGGAGG | -0.258 |
| GTGAAGTA | -0.0855 |
| AGTAGTGA | -0.0104 |
| ACGGCAAT | 0.45 |
| GGGCACCA | 0.056 |

| Sequence | PBM E-score |
| --- | --- |
| CCGCGGCC | 0.325 |
| AGCATTAC | -0.0767 |
| AATAAGCC | 0.0484 |
| ATGCACTC | -0.0521 |
| ACCCGTGC | 0.237 |
| CGCGCCAC | 0.286 |
| GCGCCTGA | 0.16 |
| CACCGTTA | 0.0959 |
| AGGGAAAA | 0.0119 |
| CCACGGCA | 0.46 |
| CTGCGCCC | -0.113 |
| CCAAGAGC | 0.0254 |
| ACCGTGGG | -0.27 |
| AAGCGGTC | -0.149 |
| ACCGCGGG | 0.0822 |
| ACGCCTCT | 0.0123 |
| GACCAGCC | -0.259 |
| ACACCGAA | 0.0644 |
| AACAGTGT | -0.102 |
| CTGGAGTC | -0.362 |
| GAGTACGA | 0.0292 |
| GCGTACAA | 0.167 |
| GAAAGGAC | 0.0713 |
| CTGCACCA | -0.199 |
| ATTCCGCA | 0.0903 |
| CAGTGGGG | -0.239 |

| Sequence | PBM E-score |
| --- | --- |
| GCGCCCAA | 0.119 |
| CCGGCGCG | 0.298 |
| ATAGTGCC | 0.311 |
| AGCGCTGA | -0.0259 |
| ATCGCGCA | -0.0273 |
| TAGCCGCA | 0.348 |
| GTAGCTGA | -0.154 |
| GACTATCC | -0.178 |
| GGACAATA | 0.0607 |
| AAAGTATC | 0.118 |
| CACTGCCG | 0.336 |
| AACTAACC | 0.117 |
| ATGAGGCA | 0.332 |
| ACGGCACG | 0.484 |
| CGGCCTTC | 0.322 |
| CAAAGCCC | -0.0858 |
| CTGCGAAG | -0.175 |
| CGAGGAGA | -0.162 |
| CTCGCGGA | -0.0275 |
| AAGACCGA | -0.107 |
| ACCGTAGC | -0.138 |
| CGGCGAAA | 0.354 |
| ATCCGTGC | 0.41 |
| ACAAGGGC | -0.0113 |
| AGAGGTCG | -0.096 |
| AGGCGCCG | 0.462 |

| Sequence | PBM E-score |
| --- | --- |
| CGTACGGA | 0.302 |
| CCCCGTAG | -0.0863 |
| GAGATAGA | -0.0115 |
| CTCCTGCA | -0.244 |
| CCTCCTGC | -0.205 |
| AGGCACAA | 0.288 |
| CGACTAGC | -0.13 |
| AGGCGAGA | -0.0565 |
| AGCCGTGA | 0.343 |
| GAAACGGC | 0.462 |
| CTGGCGCC | 0.314 |
| GTAACTAA | 0.0925 |
| AGAGAGAA | -0.198 |
| GCCGCCGA | 0.316 |
| GAGGTCAC | -0.123 |
| CTGAAGGC | -0.14 |
| TCGTACAA | 0.157 |
| AACCGTAT | -0.0259 |
| ATTGAGGC | 0.146 |
| AGGCGATA | 0.0637 |
